Shown are actives, neighbours in structure and some others; about 1.3% of the full set was active somewhere.
NTR1 ag: agonists of human neurotensin receptor NTR1 | P30989 | NTR1-U2OS beta-arrestin-GFP spot imaging, agonist mode | activation, % at 20 µM | 330,000 tested, 0.17% active | AID 493036;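 active means activation at or above 40% of the spot to cytoplasm intensity ratio, with at least 20 cells analyzed; inconclusive means wells under 20 cells, flagged as cytotoxic or low count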
VLA-4 inh: inhibition in a human VLA-4 binding assay; AID 2557; inhibition, % (about 7 µM as worked out from the volumes in the protocol); 330,000 tested, 0.2% active; P13612; VLA-4 expressing cells, ligand binding flow cytometry; in the data active means inhibition above about 50%
Target sequence (P13612 whole entry, looked up): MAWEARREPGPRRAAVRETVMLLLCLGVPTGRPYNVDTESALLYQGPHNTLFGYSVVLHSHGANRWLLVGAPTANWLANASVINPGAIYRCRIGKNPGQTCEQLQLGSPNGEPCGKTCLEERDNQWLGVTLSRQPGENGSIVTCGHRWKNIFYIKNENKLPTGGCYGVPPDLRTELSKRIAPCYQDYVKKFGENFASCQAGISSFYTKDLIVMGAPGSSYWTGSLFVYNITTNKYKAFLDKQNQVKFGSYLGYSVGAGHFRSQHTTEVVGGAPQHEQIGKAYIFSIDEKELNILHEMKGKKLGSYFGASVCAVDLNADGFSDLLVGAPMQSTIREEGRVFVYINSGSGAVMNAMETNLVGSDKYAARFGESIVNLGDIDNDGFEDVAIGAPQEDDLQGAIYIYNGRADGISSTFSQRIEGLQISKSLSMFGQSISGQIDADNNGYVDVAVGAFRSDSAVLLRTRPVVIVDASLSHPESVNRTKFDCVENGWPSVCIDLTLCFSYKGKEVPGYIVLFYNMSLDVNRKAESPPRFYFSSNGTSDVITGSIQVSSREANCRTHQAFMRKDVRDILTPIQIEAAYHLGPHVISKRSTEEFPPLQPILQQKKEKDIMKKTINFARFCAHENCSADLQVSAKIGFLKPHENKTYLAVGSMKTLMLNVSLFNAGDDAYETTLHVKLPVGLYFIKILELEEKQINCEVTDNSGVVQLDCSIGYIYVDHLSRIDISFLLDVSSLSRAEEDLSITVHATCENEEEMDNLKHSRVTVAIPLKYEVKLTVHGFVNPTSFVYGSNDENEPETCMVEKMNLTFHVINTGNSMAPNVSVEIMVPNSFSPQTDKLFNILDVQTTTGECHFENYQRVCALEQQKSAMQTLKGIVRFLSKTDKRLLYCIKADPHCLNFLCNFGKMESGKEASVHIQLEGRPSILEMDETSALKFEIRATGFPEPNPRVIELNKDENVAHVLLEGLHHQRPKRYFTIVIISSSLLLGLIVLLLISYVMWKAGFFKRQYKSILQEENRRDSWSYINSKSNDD
Bfl-1 A1 inh: inhibitors of the anti-apoptotic protein A1, read as caspase activation; caspase activation, % (test concentration not listed); MEF A1-2A-BIM cells, Caspase-Glo 3/7 luminescence, 3 h; percent of clofoctol response, vehicle zero; 330,000 tested, 0.066% active;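 active means over half of replicate activation scores above 10%, or exactly half above 10 with the replicate mean above 10; inconclusive means replicate mean below 10 yet half the replicates above 10; inactive means over half of replicates below 10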
B2AR ag: human beta-2 adrenergic receptor agonism by FAP; P07550; Am2.2-beta2AR cells, FAP receptor internalization, flow cytometry; response, % (no concentration beside the values); 340,000 tested, 0.43% active; AID 504454;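 active means response above a set limit, near 3 SD of response in nonfluorescent compounds, cut at about 42% in these data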
GRK2 inh: blocks RNA aptamer binding to human GRK2; P25098; bead flow cytometry, FAM-aptamer displacement from GRK2; inhibition of aptamer binding, % at 10 µM; 330,000 tested, 0.59% active; AID 488847;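 active means inhibition of aptamer binding above 40%, roughly 3 SD of noise, on plates passing a quality check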;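 further: median bead fluorescence of bound FAM aptamer so fluorescent compounds give negative values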
B2AR ag CP1: human beta-2 adrenergic receptor agonism, cherry pick; shares compounds with B2AR ag; Am2.2-beta2AR cells, FAP surface receptor, flow cytometry; hits give low values; percent response (surface receptor), % at 10 µM; 1,100 tested, 25% active; AID 540358;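 active means surface receptor percent response at or below 58%, roughly 3 SD from nonfluorescent compounds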
B2AR FAP counter: fluorescence artifact in beta-2AR agonist FAP counterscreen | Am2.2 cells, FAP fluorogen flow cytometry; hits give low values | 1,100 tested, under 10 active | shares compounds with B2AR ag | AID 588765 | calls only at 10 µM;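 active means percent response below a set limit in fluorescence channel 1 and below 50% in channel 8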
Of the large screens only hits and unclear results are named; the others gave an inactive call (follow-up assays come after a bar, where shown); ! = not confirmed by another sample.

COc1ccc(Cl)cc1C(=O)N1CCN(c2ccccn2)CC1	B2AR ag 52 | B2AR ag CP1 inactive | B2AR FAP counter inactive
NS(=O)(=O)c1cccc(NC(=O)c2cccc(N3C(=O)c4ccccc4C3=O)c2)c1	none | B2AR ag CP1 inactive | B2AR FAP counter inactive
Cc1cc(C)c(S(=O)(=O)NCCc2cc3ccc(C)c(C)c3[nH]c2=O)c(C)c1	none
O=C(/C=C/Nc1ccc(F)c(Cl)c1)c1ccccc1	none
C[n+]1c(/C=C/c2ccc(O)cc2)ccc2ccccc21	none
COC(=O)CS(=O)(=O)c1ccsc1C(=O)Nc1ccc(F)c(F)c1	B2AR ag 47 | B2AR ag CP1 inactive | B2AR FAP counter inactive
CCN1/C(=C/c2ccc3cc(C)cc(C)c3[n+]2CC)Sc2cc(C)ccc21	none (no result: NTR1 ag, VLA-4 inh, Bfl-1 A1 inh, GRK2 inh)
Cc1ccc(N(C)S(=O)(=O)c2cc(-c3cnc(C4CC4)o3)ccc2C)cc1	B2AR ag 104 | B2AR ag CP1 1.5 | B2AR FAP counter inactive
O=c1cc(Cc2nnc(SCc3ccccc3)n2-c2ccc(Cl)cc2)[nH]c(=O)[nH]1	none
COc1cc(/C=C2/C(=O)NN(c3cccc(F)c3)C2=O)ccc1OC(=O)c1ccco1	B2AR ag 47 | B2AR ag CP1 inactive | B2AR FAP counter inactive
Cc1ccc(CNc2nc(-c3cccnc3)nc3ccccc23)cc1	none | B2AR ag CP1 inactive | B2AR FAP counter inactive
CC(C)(C(=O)O)c1ccc(C(O)CCCN2CCC(C(O)(c3ccccc3)c3ccccc3)CC2)cc1 (stereo unspecified)	none | B2AR ag CP1 inactive | B2AR FAP counter inactive
O=[N+]([O-])c1ccc(Sc2nc3ccccc3o2)c([N+](=O)[O-])c1	B2AR ag 74 | B2AR ag CP1 inactive | B2AR FAP counter inactive
CCN(CC)CCN(C(=O)c1ccc(CN2CCCCC2)o1)C(C(=O)NC1CCCCC1)c1ccc(F)cc1 (stereo unspecified)	none
COc1ccc(C(=O)C[n+]2cc(Br)cc3ccccc32)cc1[N+](=O)[O-]	none
CC(=O)c1cccc(NC(=O)c2cccc(N3C(=O)c4ccccc4C3=O)c2)c1	none | B2AR ag CP1 inactive | B2AR FAP counter inactive
Cc1cc(CN(C)C(=O)CC2C(=O)NCCN2Cc2ccc(-c3ccccc3)cc2)on1 (stereo unspecified)	B2AR ag 46 | B2AR ag CP1 inactive | B2AR FAP counter inactive
Cc1cc(C(=O)N(C)Cc2c(F)cccc2Cl)c2ccccc2n1	none
CCN1C(=O)[C@H]2[C@H]3CN=C(SCc4ccc(C)cc4)N3[C@@](CC)(C(=O)OC)[C@H]2C1=O	none (no result: VLA-4 inh, Bfl-1 A1 inh)
Cc1cccc(CCNS(=O)(=O)c2ccc3c(c2)CCN3C(=O)CCC(=O)O)c1	none
COc1ccc(OC)c(S(=O)(=O)Nc2ccc(O)c3ccccc23)c1	B2AR ag 52 | B2AR ag CP1 inactive | B2AR FAP counter inactive
COc1ccc(Cl)cc1NS(=O)(=O)N1CCOCC1	B2AR ag 50 | B2AR ag CP1 inactive | B2AR FAP counter inactive
COc1ccc(N(C(=O)c2cccc([N+](=O)[O-])c2)S(=O)(=O)c2ccc3c(c2)n(C)c(=O)n3C)cc1	B2AR ag 54 | B2AR ag CP1 inactive | B2AR FAP counter inactive
COc1ccc2c3c(cccc13)C(=O)N(O)C2=O	none (no result: NTR1 ag)
COc1ccc(S(=O)(=O)N(CCc2ccccc2)CC(=O)O)cc1	B2AR ag 51 | B2AR ag CP1 inactive | B2AR FAP counter inactive
O=C(O)CCCC(=O)N1CCC(C(O)(c2ccccc2)c2ccccc2)CC1	none
CC1CCN(C(=O)Cn2c(=O)oc3ccccc32)CC1	none
Fc1ccc([C@@H]2CCNC[C@H]2COc2ccc3c(c2)OCO3)cc1	B2AR ag 45! (no result: GRK2 inh) | B2AR ag CP1 inactive | B2AR FAP counter inactive
Cc1nonc1CN(C)C(=O)CC1C(=O)NCCN1Cc1cccc(C(F)(F)F)c1 (stereo unspecified)	none

Compound activity from PubChem.
